Screening data as filed in PubChem BioAssay.
KB-V1 MDR tox – qHTS assay for MDR1-selective chemotherapeutics: Primary screen using the drug-selected MDR subline cells KB-V1. KB-V1 MDR cells viability, CellTiter-Glo, 72 h. Potency, µM (doses to about 46.1 µM), usual class: cytotoxic. hit rate 3.4% among 400,000. AID 1347076, 2019; also: potency is read from the fitted curve at half-maximal effect; nearly all actives have a fitted effect of over 60% in size
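Readout: CellTiter-Glo luminescence, 10 min after addition. Cells: KB-V1 MDR subline, 72 h at 37 degrees C with compound. Analysis: corrected, normalized data fitted to concentration-effect curves.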
HT1080 IDH1KD tx – qHTS for induction of synthetic lethality in tumor cells producing 2HG: qHTS for the HT-1080-IDH1KD cell line. HT-1080 IDH1 knockdown viability, ATP luminescence, 48 h. Potency, µM (highest dose often 46.1 µM), inactives show at the top dose activity, negative = toxicity, most hits filed as cytotoxic. hit rate 2% among 360,000;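 also: potency is read from the fitted curve at half-maximal effect; 0% = DMSO wells and -100% = cell-free medium wells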
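Luminescent ATP read-out (CellTiter-Glo, 10 min at room temperature) after 48 h compound exposure at 37 °C gave viability of IDH1-knockdown HT-1080 cells. Activity was normalised to DMSO and cell-free wells, then fitted as concentration-response curves.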
HT1080NT lethal – qHTS for induction of synthetic lethality in tumor cells producing 2HG: qHTS for the HT-1080-NT fibrosarcoma cell line. HT-1080-NT fibrosarcoma viability, CellTiter-Glo ATP luminescence, 48 h. Potency, µM (highest dose often 46.1 µM), for inactives: at the highest dose activity, negative = less viability, usual class: cytotoxic. hit rate 1.6% among 360,000. AID 686970, 2013;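 also: NT is the 2HG producing partner of a matched IDH1 knockdown line; potency is read from the fitted curve at half-maximal effect; 0% = DMSO-treated cells and -100% = media-only wells without cells; nearly all actives have a fitted effect of over 55% in size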
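Fibrosarcoma NT cells, 750 per well in 5% FBS RPMI, were exposed to compound for 48 hours. Viability: CellTiter-Glo luminescence.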
KB-3-1 cytotox – qHTS assay for MDR1-selective chemotherapeutics: Primary screen using the parental adenocarcinoma cell KB-3-1; KB-3-1 viability, CellTiter-Glo ATP luminescence, 72 h; Potency, µM (series often up to 46.1 µM), hits mostly cytotoxic; hit rate 1.4% among 400,000; AID 1347075, 2019; also: potency is read from the fitted curve at half-maximal effect; nearly all actives have a fitted effect of over 60% in size
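Screening of KB-3-1 cells (DMEM, 10% FBS, phenol-red free) ran from lowest to highest compound concentration; after 72 h at 37 °C viability was read luminescently and curves fitted.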
IL1B secr inh – qHTS for Inhibitors of Inflammasome Signaling: IL-1-beta AlphaLISA Primary Screen | THP-1 LPS/ATP IL-1B secretion, AlphaLISA, 16 h; hits give low values | hit rate 4.7% among 360,000 | activity change, % at 57.5 µM; in the data active = activity change below about -50%; inconclusive = mostly about -30% to -49%
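Secreted IL-1B measured by AlphaLISA bead assay after 16 h compound exposure of THP-1 cells; compounds (final up to 57.5 uM) added 1 h before LPS (250 ng/mL) and ATP (1.25 mM) stimulation; lower signal means less secretion.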
The depositor's hits bear a star; i = inactive; ? = inconclusive; . = no result given; [ ] = another dose, or the depositor's remark. Shown are actives, neighbours in structure and some others; about 8.8% of the full set was active somewhere. Unless noted, calls follow the shape of the dose curve; as a rule, active = well fitted curve in the direction sought with a large enough effect; inconclusive = small, poorly fitted or top-dose-only effect, or another doubt; inactive = no such curve, though single readings can be large; an effect the other way counts as inactive or inconclusive. Unless noted, % is scaled to controls: 0 for no effect and ±100 for the full control effect.

SMILES | KB-V1 MDR tox | HT1080 IDH1KD tx | HT1080NT lethal | KB-3-1 cytotox | IL1B secr inh
O=C(c1cc(Cl)c(=O)n(Cc2ccc(Cl)cc2)c1)N1CCOCC1 | 21µM* | -3% | -2% | i | -2
CC1(C(=O)NS(=O)(=O)C2CC2)CCCN(C(=O)c2ccco2)C1 (stereo not drawn) | i | 26% | 10% | i | 16
COc1ccccc1C(=O)NC1CCSc2ccccc21 (stereo not drawn) | ? | -15% | -12% | i | -19
O=C(Nc1cccc(Cl)c1)Nc1ccc(Br)cc1F | 21µM* | -28% | -20% | 16µM* | -59*
Cc1ccc2c(c1)c(N=NC(N)=S)c(O)n2Cc1ccccc1 | i | 2% | 1% | i | 22
COc1ccc(Cl)cc1C1=NOC2(CCC2)C(=O)N1Cc1ccc(NC(C)=O)cc1 | ? | 10% | 2% | i | 0
COc1ccc(Cc2nc3ccccc3n2Cc2ccccc2F)cc1 | i | . | . | i | .
O=C(Cn1cnc2ccccc21)Nc1ccc(SC(F)F)cc1 | ? | ? | -26% | i | -61*
COc1ccc(Cn2cc(CN3CC(N(C)C)CS3(=O)=O)nn2)cc1 (stereo not drawn) | i | 8% | -1% | i | -1
CCN1C(=O)[C@H]2[C@@H](c3ccc(-c4ccc5c(c4)OCO5)c(OC)c3)N[C@@](C)(C(=O)OC)[C@H]2C1=O | i | -8% | ? | i | 16
CCNc1ccc(Br)cc(C(=O)/C=C/c2ccccc2Cl)c1=O | 23µM* | 13µM* | ? | ? | -104*
CC(C)(C)OC(=O)N1CCC(c2c(C(=O)NCc3ccc4c(c3)OCO4)cnn2-c2ccc(F)cc2F)CC1 | i | . | . | i | .
Nc1nc(N)c2c(ccc3c2ccn3Cc2cccc([N+](=O)[O-])c2)n1 | 1.8µM* | 0.15µM* | 0.018µM* | 0.58µM* | -109*
Cc1ccc([C@@H]2CC(=O)[C@@H]3CN(S(=O)(=O)c4ccccc4C)[C@H](c4ccc(Cl)cc4)C[C@@H]3N2S(=O)(=O)c2ccc(C)cc2)cc1 | ? | -1% | 3% | 3.7µM* | 49
CC(C)(C)NC(=O)C(c1ccc(-c2ccccc2)cc1)N(C[C@H]1CC[C@@H]([C@@H]2CC[C@H](CO)O2)O1)C(=O)c1ccc(C(C)(C)C)cc1 (stereo partly drawn) | i | ? | ? | i | ?
O=C(CC(c1ccccc1)c1ccccc1O)NCCc1ccccc1 (stereo not drawn) | i | 0% | -8% | i | -51*
CCC[n+]1c2ccccc2cc2ccccc21 | 21µM* | ? | 16µM* | ? | -99*
O=C1NC(=S)S/C1=C\C=C\c1ccc([N+](=O)[O-])o1 | 4.1µM* | 5.2µM* | 5.8µM* | ? | -98*
O=S(=O)(c1ccccc1)N1CCN(C(=S)NC2CCCC2)CC1 | i | 0% | -4% | i | i
Cn1c(-c2c(N)n(CCCc3ccccc3)c3nc4ccccc4nc23)nc2ccccc21 | 9.2µM* | ? | ? | ? | ?
CC(C)NC(=O)C1CCN(C(=O)c2cc3sccc3n2Cc2ccc(F)cc2)CC1 | 6.5µM* | 5%[9.24 µM] | -25% | 18µM* | -81*
Cc1ccc(NC(=O)c2cc(S(=O)(=O)N3CCOCC3)cs2)cc1 | i | -10% | 0% | i | -18
CC1=C(C(=O)Nc2cc(Cl)ccc2C)C(c2ccco2)n2ncnc2N1 (stereo not drawn) | i | . | . | i | .
CC(C)c1cc(C(=O)N/N=C/c2c[nH]c3ccccc23)n[nH]1 | i | -1% | 0% | i | -5
COC(=O)c1ccccc1C(=O)c1c(C)cc(C)cc1C | i | -13% | 0% | . | .
SMILES | KB-V1 MDR tox | HT1080 IDH1KD tx | HT1080NT lethal | KB-3-1 cytotox | IL1B secr inh
COc1ccccc1NC(=O)C1=C(C)Nc2nc(-c3ccco3)nn2C1c1ccccc1F (stereo not drawn) | i | . | . | i | .
CN(C)c1ccc(/C=N/NC(=O)c2ccc3c(c2)OCO3)cc1 | i | -3% | -21% | i | -28
COc1ccc(-n2nnc3c(SCC(=O)NCC4CCCO4)ncnc32)cc1 (stereo not drawn) | i | -12% | 1% | i | -98*
CCOC(=O)C1CCN(C(=O)CSc2nc3ncccc3[nH]2)CC1 | i | 8% | 1% | i | 5
Cc1nc(SCC(=O)N2CCN(c3ccccc3)CC2)n[nH]1 | i | 4% | 9% | i | -16
Cc1cccc2c(=O)cc(C)n(CC(=O)N3CCCCC3)c12 | 16µM* | 2% | -6% | i | -7
Cc1cccc(-c2noc(-c3csc([C@@H]4C[C@H](O)[C@@H](CO)O4)n3)n2)c1 | i | 1% | ? | i | -21
Cc1cccc(-c2noc(CN(C(=O)/C=C/c3ccccc3Cl)C(C)C)n2)c1 | ? | ? | -3% | i | -10
O=[N+]([O-])c1ccc2c(c1)C=CC2 | i | . | . | i | .
COc1ccc(-c2nc(-c3ccc(NC(=O)c4ccncc4)cc3)no2)cc1OC | 10µM* | -4% | -3% | ? | -4
Cc1cc(C)cc(N(CCC#N)C(=O)COC(=O)CCc2c[nH]c3ccccc23)c1 | 21µM* | -8% | -4% | i | 0
CCOc1ccc(OCC)c(S(=O)(=O)NCc2ccccc2)c1 | i | 1% | 1% | i | -24
O=C(CNC(=S)N(Cc1ccc(F)cc1)C1CCCCC1)NCC1CCCO1 (stereo not drawn) | i | 22% | 5% | i | -1
CCCCCCCCCCCCCCC(O)C[N+](C)(CCO)CCO (stereo not drawn) | i | 18µM* | ? | ? | -100*
COc1ccc(CN(C)c2ncnc3sccc23)c(OC)c1OC | 4.6µM* | ? | ? | 8.2µM* | -12
O=C(N/N=C/c1ccc(N2CCOCC2)cc1)c1ccccc1OCCOc1ccccc1 | ? | ? | -20% | i | -65*
COc1ccc(CCNC(=O)c2ccc3c(c2)nc2n3CCOC2)cc1OC | i | . | . | i | .
CCN(CC)C(=O)N1c2ccccc2C=Cc2ccccc21 | ? | ? | -19% | 3.7µM* | 0
CC(C)(C)CC(=O)Nc1nnc(C(F)(F)F)s1 | i | -14% | -14% | i | 18
COCc1nnc(NC(=O)c2ccc(S(=O)(=O)N3CCCc4ccccc43)cc2)o1 | ? | 21µM* | 15µM* | ? | 105
O=C(c1ccc(S(=O)(=O)Cc2ccccc2Cl)c([N+](=O)[O-])c1)N1CCN(c2ccccn2)CC1 | i | ? | ? | i | -103*
CCCC(C)NC(=O)COc1ccc(Sc2ccc(OCC(=O)NC(C)CCC)cc2)cc1 (stereo not drawn) | ? | -8% | -22% | ? | -1
